MITF TRPM1 inh: reduces MITF-dependent TRPM1 promoter luciferase signal; inhibition, % at 12.5 µM; 330,000 compounds, 0.83% hits; SK-MEL-5 TRPM1 promoter luciferase, 24 h; AID 488899;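 active = mean inhibition across replicates of 60% or more, whatever share of single replicates reaches that level; inconclusive = some that reach 60%, reason not given; inactive = mean inhibition across replicates below 60%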
Shn3 3UTR inh: reduces Shn3 3'UTR luciferase signal in osteoblasts. inhibition, % at 12.5 µM. Clone20 osteoblast Shn3 3'UTR firefly luciferase, 24 h. AID 588674. 360,000 compounds, 0.52% hits;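 active = mean inhibition of at least 75% with every replicate also reaching 75%; inconclusive = mean inhibition at least 75% but some replicate below; inactive = mean inhibition below 75%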;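 also: 0% = median of neutral control wells and 100% = pilot-screen positive control compound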
EBV LMP1 NFkB: reduces LMP1-driven NF-kappaB luciferase signal | LMP1-induced NF-kappaB luciferase reporter cells, luminescence | inhibition, % at 12.5 µM | 350,000 compounds, 0.69% hits; in the data active = inhibition above about 41%; inconclusive = no clear call, values can overlap the other calls;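 also: 0% = neutral control wells and 100% = reference inhibitor control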
Peg3 prom inh: Peg3 promoter activity inhibition; HeLa PEG-Prom luciferase reporter, luminescence, overnight; inhibition, % at 20 µM; 360,000 compounds, 1.7% hits; AID 588405;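 active = inhibition of at least 50% at 20 µM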
PAX8 inh HTS: inhibitors of PAX8 transcriptional activity in RMG-I cells; RMG-I TPO-luciferase reporter, SteadyGlo, 24 h; inhibition, % at 12.6 µM; 360,000 compounds, 1.2% hits;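 active = mean replicate inhibition at least 60% with every replicate also reaching 60%; inconclusive = only one of the two criteria is met; inactive = mean below 60% and not all replicates reaching 60%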;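 also: luciferase light reporting Pax8 driven TPO promoter activity; plate controls were median of neutral control wells for no effect and mitoxantrone controls for full effect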
HIF-2a block: blocks HIF-2a reporter activity. 786-0 RCC cells HIF-2a reporter, luciferase luminescence, overnight. inhibition, % at 18.8 µM. AID 624352. 360,000 compounds, 0.72% hits;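 active = inhibition of the luminescence signal of 40% or more relative to plate controls, in a single-dose primary screen at 18.75 µM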
* = called active by the depositor; u = inconclusive; x = no result given. Sampled rows, rich in hits. Any-hit rate of the full collection: about 2.8%.

SMILES	MITF TRPM1 inh	Shn3 3UTR inh	EBV LMP1 NFkB	Peg3 prom inh	PAX8 inh HTS	HIF-2a block
CC(C)[C@H](NC(=O)c1ccccc1)C(=O)OCc1nnc(-c2ccccc2)o1	-7	-4	1	5	4	3
CCN1[C@H](C(=O)OC)[C@@H](CO)[C@@H]2Cn3c(ccc(-c4cncnc4)c3=O)[C@@H]21	x	x	x	x	12	x
NC(Cc1ccccc1)c1csc(NC(=O)Nc2ccccc2Oc2ccccc2)n1 (stereo not given)	x	u	x	104*	-9	20
C[C@@H]1CN([C@H](C)CO)C(=O)c2c(c3ccccc3n2C)-c2ccccc2CO[C@H]1CN(C)S(=O)(=O)c1ccc(C(F)(F)F)cc1	x	x	x	x	83*	x
O=C1CC(c2cccs2)Cc2nc(NC(=O)C3CC3)ncc21 (stereo not given)	2	x	45*	-6	-24	3
O=C(C[C@@H]1C[C@H]2c3cc(NC(=O)Nc4ccc(F)cc4)ccc3O[C@H]2[C@@H](CO)O1)NC1CCCCC1	x	x	x	x	0	x
CCc1ccc(CNC(=O)C2CCCN(c3nnc(C)c4c(C)n(-c5ccccc5)nc34)C2)cc1 (stereo not given)	66*	42	17	-41	89*	3
CCOC(=O)c1c(NC(=O)CSc2nc3ccc(OC)cc3[nH]2)sc2c1CC(C)(C)NC2(C)C	-16	-15	-3	91*	28	9
c1ccc(CNCCCNCCCCNCCCNCc2ccccc2)cc1	-3	-23	9	110*	86*	28
CCn1c(=NC(=O)CS(=O)(=O)c2ccccc2)sc2cccc(OC)c21	-3	87*	12	-29	-20	-65
Cc1cc(C)c(NC(=O)CSc2nc3ccc(NC(=O)CSc4nnnn4Cc4ccccc4)cc3s2)c(C)c1	5	5	0	-29	-11	-38
Cc1nc(N/N=C/c2ccccn2)sc1C	x	x	x	x	73*	x
C[C@@H]1CN([C@H](C)CO)C(=O)c2cc(NC(=O)Nc3ccc(C(F)(F)F)cc3)ccc2O[C@H]1CN(C)Cc1ccc(C(F)(F)F)cc1	x	x	x	x	-16	x
C=C1CC2C3CC[C@@]4(OCOC45COCO5)[C@@]3(C)C(O)CC2[C@@]2(C)CCC(=O)C=C12 (stereo not given in full)	15	14	7	11	64*	32
COc1ccc2c(c1)OC(=O)CC2c1cc(OC)c(OC)c(OC)c1 (stereo not given)	6	-13	89*	10	-4	0
CCOC(=O)Cn1c(=NC(=O)c2ccc([N+](=O)[O-])s2)sc2ccccc21	73*	15	12	-9	-1	13
CSc1ccc(/C=C(\C#N)C(=O)NC2CCCCC2C)cc1 (stereo not given)	-2	15	1	-18	-11	-2
COc1ccc(Nc2ccnc3ccccc23)cc1	-3	4	15	-10	x	-35
COCC(=O)N1C[C@H](C)[C@@H](OC)CN(C)C(=O)c2ccc(NC(=O)c3cc(C)on3)cc2OC[C@H]1C	x	x	x	x	-3	x
Cc1cccc2sc(NNC(=O)c3ccc(S(=O)(=O)N4CCc5ccccc5C4)cc3)nc12	52	72	-19	61*	77*	30
COc1ccc(S(=O)(=O)Nc2ccc3c(c2)C(=O)N([C@H](C)CO)C[C@H](C)[C@@H](CN(C)S(=O)(=O)c2ccc(F)cc2)OCCCC[C@H](C)O3)cc1	x	x	x	x	76*	x
CCOC(=O)C1CCN(S(=O)(=O)c2c(Cl)ccc3nonc23)CC1	93*	96*	23	112*	29	92*
CCCOc1ccc(Br)cc1/C=N/NC(=O)c1cc(OC)c(OC)c(OC)c1	9	-1	2	25	14	13
COc1ccccc1-c1ccc([C@@H]2[C@@H](CO)N(CC3CC3)C23CN(S(C)(=O)=O)C3)cc1	x	x	x	x	-1	x
C[C@H](CO)N1C[C@H](C)[C@H](CN(C)Cc2ccc(Cl)c(Cl)c2)Oc2ccc(NC(=O)Nc3ccccc3)cc2CC1=O	x	x	x	x	54	x
Cc1ccc(S(=O)(=O)Nc2ccc(O)c(Sc3ncn[nH]3)c2)cc1	4	-3	0	-5	4	17
CC1CCCN(S(=O)(=O)c2ccc(NC(=O)CNC3CCCC3)cc2)C1 (stereo not given)	-9	21	1	12	4	25
C[C@H]1C[C@H]2[C@@H]3CCC4=CC(=O)C=C[C@]4(C)[C@@]3(F)[C@@H](O)C[C@]2(C)[C@@]1(O)C(=O)CO	-22	72	45*	2	-23	18

Screening results deposited in PubChem BioAssay by several laboratories.
